Measurements from PubChem BioAssay AID488841 (Sanford-Burnham Center for Chemical Genomics, 2010).
About 380 (27%) of roughly 1,400 compounds were called active. The list shows a part of the results. Unmarked numbers belong to inactive results.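 How the source made its calls: active means mean inhibition above 50% across duplicate retests at 10 µM; inactive means the rest.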

assay: yeast NALP1 reporter signal suppression – S. cerevisiae, luminescence, single concentration, NALP1 inhibitor project, confirmation (AID 488841);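 further: plate controls were DMSO in galactose medium for no effect and cells in plain SD medium for full effect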; conditions: S. cerevisiae NALP1/ASC/Caspase-1 reporter, beta-gal luminescence; at 10 µM; hits give high values

Structure (SMILES) | inhibition
CN(C)C(CNC(=O)CCCOc1ccccc1)c1ccco1 (stereo unspecified) | 30.6%
CCCCCCC(=O)N(O)C1CC(=O)N(Cc2ccccc2)C1=O (stereo unspecified) | 15.2%
CC1CCCCC1NC(=O)/C(C#N)=C/c1ccccc1F (stereo unspecified) | 39.8%
COc1ccc(C(=O)c2c(C(F)(F)F)oc3c2C(=O)c2ccccc2C3=O)cc1 | 22.6%
O=C(CN1CCCCC1)Nc1nc(-c2ccc(F)c(F)c2)cs1 | 43.3%
CCN(CC)S(=O)(=O)c1ccc2oc(C(=O)NC3CCCc4ccccc43)c(C)c2c1 (stereo unspecified) | 4.35%
O=S(=O)(/C=C/c1ccccc1)NC1CCCCCCC1 | 61.6% (active)
c1ccc2sc(Sc3ncnc4sccc34)nc2c1 | 44.2%
O=C(COc1ccc(Cl)cc1)Nc1ccc2c(c1)CCC2 | 39.6%
COc1cc(CNC2CCCCCCC2)cc(Br)c1OCC#N | 38.8%
Cc1ccc(C)c(NC(=O)CSc2nnc(-c3ccccc3)o2)c1 | 32.8%
CC(C)CN=Cc1c(O)c([N+](=O)[O-])cc2oc3c(c12)CCCC3 | 35.5%
CSC1=N/C(=C\c2cccnc2)C(=O)N1c1ccccc1 | 30.7%
CCOC(=O)c1ccc(N2C(=O)CC(N3CCCC(C)C3)C2=O)cc1 (stereo unspecified) | 35.9%
Cc1ncc(S(=O)(=O)c2ccccc2)c(-c2ccccc2Cl)n1 | 10.2%
Cc1cc2ccccn2c1C(C[N+](=O)[O-])c1ccc(N(C)C)cc1 (stereo unspecified) | 31.1%
O=c1c(Br)c(N2CCCC2)cnn1-c1ccccc1 | 41.4%
N#C/C(=C\c1ccc([N+](=O)[O-])o1)c1nc2ccccc2[nH]1 | 24.8%
O=C(CCCN1C(=O)c2ccccc2C1=O)Oc1ccc(Cl)cc1 | 37.3%
O=C(COC(=O)c1cccs1)Nc1nc(-c2ccccc2)cs1 | 34%
O=C(CC1Sc2ncnn2C1=O)Nc1ccc(Br)cc1 (stereo unspecified) | 41.1%
Cn1nc(-c2ccccc2)c(-c2nc(-c3ccc(Cl)cc3)no2)c1Cl | 16.6%
CCOC(=O)c1c(O)c2cc(Cl)ccc2n(CC)c1=O | 40.1%
O=C(CCNC(=O)c1ccccc1Cl)Nc1ccc2c(c1)OCO2 | 22.9%

Structure (SMILES) | inhibition
CNc1nc(SCc2ccc(C)cc2)nc2c1CCCC2 | 98.8% (active)
N#CC(C#N)=C1C=CC=CN1/C(=C\c1ccccc1Cl)C(=O)c1ccccc1 | 5.75%
Oc1ccc2ccccc2c1CN1CCN(c2ccccc2)CC1 | 33.5%
CN(c1ccccc1)c1ccc(/C=C/[N+](=O)[O-])cc1 | 95% (active)
O=C(O)C1(c2ccccc2)CCN(S(=O)(=O)c2ccc(Br)cc2)CC1 | 32.4%
COc1ccc2[nH]c3c(C)c4ccncc4c(C)c3c2c1 | 94.5% (active)
O=C(Nc1cccc(N=Cc2cc(Br)cc(Br)c2O)c1)c1ccco1 | 39.2%
CCOc1c(Cl)cc(CNCC(C)C)cc1OC | 32.7%
CCCOc1ccc(C(=O)C(CN2CCCC2)c2ccccc2)cc1 (stereo unspecified) | 50.8% (active)
C=C(C)C(=O)Nc1nnc(-c2cccs2)s1 | 55.5% (active)
Cc1nc2nc3c(cn2n1)C(=O)CCC3 | 6.55%
CCc1ccc(OCC(=O)Nc2ccc(CN3CCCCC3)cc2)cc1 | 48.2%
CC(C)(C)c1ccc(COn2c(=O)c(-c3ccco3)[n+]([O-])c3ccccc32)cc1 | 12.9%
Cc1ccc(C(C)C)cc1OCCN1CCCC1 | 40.4%
Cc1ccc(NC(=O)N(C2CCCCC2)C(C)c2cccnc2)cc1C (stereo unspecified) | 32.9%
Cc1cc(C)c(S(=O)(=O)Nc2cc(SCC(=O)O)c(O)c3ccccc23)cc1C | 22.2%
O=C(CN(Cc1ccccc1)S(=O)(=O)c1ccc(S(=O)(=O)N2CCOCC2)cc1)Nc1ccccc1 | 27.6%
CCn1ncc(C(=O)Nc2cccc(Cl)c2)c1C | 53.8% (active)
Cc1onc(-c2ccccc2Cl)c1C(=O)N1C=CC(C(F)(F)F)=NCC1 | 65.7% (active)
COc1cc(/C=C/C(=O)Nc2ccc(C)cc2)cc(OC)c1OC | 33.6%
CNC(=O)c1nnsc1S(=O)c1ccc(Cl)cc1 (stereo unspecified) | 88.7% (active)
CC(C)c1nc(SCC(=O)Nc2ccc3c(c2)OCCO3)n[nH]1 | 19.3%
O=[N+]([O-])c1cc(C(F)(F)F)ccc1NCCc1c[nH]c2ccc(O)cc12 | 51.8% (active)
C=CCSc1nsc(NC(=O)Nc2ccc(F)cc2)n1 | 97.7% (active)

Structure (SMILES) | inhibition
O=[N+]([O-])/C(C(=C(Cl)Cl)N1CCN(Cc2ccccc2)CC1)=C1\NCCN1Cc1ccc(Cl)nc1 | 35.4%
Fc1ccc(Nc2ccnc(Nc3ccc(F)cc3)n2)cc1 | 29.5%
CC(=O)Nc1ccc(C(=O)CSc2nnc(Cc3ccccc3)o2)cc1 | 11.8%
COc1ccc(C(CCNCc2ccccc2F)c2ccc(F)cc2)cc1 (stereo unspecified) | 48.2%
CC(C)c1nc2sc3c(=O)[nH]c(=S)[nH]c3c2c2c1CCC2 | 30.2%
O=C(Nc1ccc(C#Cc2ccccc2)cc1)C1CC1 | 56.5% (active)
Cc1ccc(S(=O)(=O)N(C)C)cc1NC(=O)Nc1ccccc1F | 21.1%
CCCCCCC1CCC(C(=O)Nn2c(C)nc3ccccc3c2=O)CC1 (stereo unspecified) | 44.8%
COC(=O)Cn1nc(-c2ccccc2)c2ccccc21 | 99.7% (active)
O=C(Nc1nc(-c2ccncc2)cs1)c1ccc(S(=O)(=O)N2CCOCC2)cc1 | 28.9%
O=C(/C=C/c1ccc2c(c1)OCCCO2)c1ccccc1O | 61.6% (active)
COc1ccc(Nc2ncccc2C(=O)NCc2ccccc2)cc1 | 46.5%
NS(=O)(=O)c1ccc(NC(=O)COC(=O)c2cn(-c3ccccc3)nc2-c2ccc(F)cc2)cc1 | 18.7%
COc1cc(C2Nc3ccccc3C(=O)N2c2ccccc2)ccc1O (stereo unspecified) | 27.3%
O=C(Cc1noc2ccccc12)Nc1ccc(Cl)cc1 | 55.3% (active)
O=C(CC(O)(C(F)(F)F)C(F)(F)F)Nc1ccc(Cl)c(Cl)c1 | 98.8% (active)
O=C(CCl)NC(=O)NC12CC3CC(CC(C3)C1)C2 | 32.7%
O=[N+]([O-])c1ccc(-c2ccn[nH]2)o1 | 39%
COc1ccccc1OCC(=O)N/N=C/C=C/c1ccc([N+](=O)[O-])o1 | 32.6%
CN(C)Cc1ccccc1Sc1ccccc1Br | 28.9%
CCCC(=O)c1ccc(-c2ccccc2)cc1 | 52.4% (active)
COc1ccc(CN2CC(C(=O)NCCN3CCN(c4ccccc4F)CC3)CC2=O)cc1 (stereo unspecified) | 32%
CCOC(=O)COc1ccc2ccccc2c1/C=C/[N+](=O)[O-] | 99.7% (active)
CCCn1nc(NC(=O)c2ccccn2)c2cc3cc(C)ccc3nc21 | 13.2%

Structure (SMILES) | inhibition
O=C(Cc1cccs1)Nc1nc(-c2ccc(F)cc2F)cs1 | 71.6% (active)
CCn1cc(C(=O)O)c(=O)c2cc(F)c(N3CCNCC3)cc21 | 27.4%
CCC(C(=O)NCc1ccco1)N(C(=O)CNS(=O)(=O)c1ccccc1)c1ccc(OC)cc1 (stereo unspecified) | 23.4%
N/C(Cc1cccs1)=N\OC(=O)COc1ccccc1Cl | 45.7%
CSc1ccc(/C=C/C(=O)c2ccc(NC(C)=O)cc2)cc1 | 51% (active)
CC(C)c1ccc(CN2CCN(C(=O)CCl)CC2)cc1 | 39.5%
COC(=O)c1ccccc1NC(=O)C1CCCN(S(=O)(=O)c2ccc(OC)cc2)C1 (stereo unspecified) | 66.3% (active)
CC1=CC(=O)C=C(C)C1=NOS(=O)(=O)c1ccccc1 | 53.9% (active)
CCC(=O)N(Cc1cc2c(C)ccc(C)c2[nH]c1=O)C1CCCCC1 | 27.1%
CCCCCCCCNC(C)C(O)c1ccc(SC(C)C)cc1 (stereo unspecified) | 46.5%
COc1ccc(N(CCC#N)S(=O)(=O)c2ccc(Cl)cc2)cc1 | 26.2%
O=S(=O)(CC12C3C4C5C1C2C(Br)(C43)C51OCCO1)c1ccccc1 (stereo unspecified) | 40%
Cn1c2c(c(=O)n(C)c1=O)C(NC(=O)C(C)(C)C)(C(F)(F)F)C(=O)N2 (stereo unspecified) | 24.3%
COc1cc(NC(C)CCCN)c2ncccc2c1Oc1ccccc1 (stereo unspecified) | 25.8%
COC(=O)c1ccc(NC(=O)c2ccccc2N(C)S(=O)(=O)c2ccccc2)cc1 | 37%
O=C(NC1CCCCC1)c1noc2c1CCCCC2 | 70.2% (active)
CCc1cccc(OCCN2CCCC2)c1 | 29.9%
CC1(C)CC(=O)c2c(-c3cccs3)n[nH]c2C1 | 38.8%
CCOC(=O)n1c(=O)n(Cc2ccccc2)c2ccccc21 | 25.8%
OC(COc1ccc2c(c1)CCC2)CN1CCN(c2ccccc2F)CC1 (stereo unspecified) | 73.8% (active)
O=C(CCN1CCc2ccccc2C(c2ccccc2)C1)c1ccc2c(c1)OCCO2 (stereo unspecified) | 30%
C=CCNc1oc(COc2ccc(C)cc2)nc1C#N | 47.8%
COc1cccc(CN(C)CC(=O)Nc2cccc(S(N)(=O)=O)c2)c1OC | 33.9%
Clc1ccc(CO/N=C2\CCCc3nonc32)c(Cl)c1 | 44.9%
